In paper PMC11006913:
Positions count from the first letter of the chain named.

Columns and labels:
Assay in all cases: PBM; 200 nM protein, PBS
Conditions in all cases: dsDNA, one strand shown
[1] = target: HOXA4 (Homo sapiens, UniProt Q00056 201-287, W262R)
[2] = target: HOXA4 (Homo sapiens, UniProt Q00056 201-287, R217L)
[3] = target: HOXA2 (Homo sapiens, UniProt O43364 129-215, R185K)
[4] = target: HOXA4 (Homo sapiens, UniProt Q00056 201-287)
[5] = target: HOXA4 (Homo sapiens, UniProt Q00056 201-287, W262F)
Sequence of HOXA4 (Homo sapiens, UniProt Q00056 201-287, W262F) (Q00056 201-287 W262F): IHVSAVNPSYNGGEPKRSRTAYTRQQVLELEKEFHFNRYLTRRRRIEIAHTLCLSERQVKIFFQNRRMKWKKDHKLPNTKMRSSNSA

[6] = target: ALX3 (Homo sapiens, UniProt O95076 139-225, N203Q)
Sequence of ALX3 (Homo sapiens, UniProt O95076 139-225, N203Q) (O95076 139-225 N203Q): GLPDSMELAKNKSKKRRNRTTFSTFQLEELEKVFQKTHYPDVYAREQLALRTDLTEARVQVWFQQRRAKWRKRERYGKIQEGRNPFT

[7] = target: T1, NKX2-6 (Homo sapiens, UniProt A6NCS4 118-204)
T1 sequence: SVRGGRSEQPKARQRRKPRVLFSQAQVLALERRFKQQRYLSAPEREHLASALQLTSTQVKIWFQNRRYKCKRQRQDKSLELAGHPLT

[8] = target: ALX3 (Homo sapiens, UniProt O95076 139-225)
Sequence of ALX3 (Homo sapiens, UniProt O95076 139-225) (O95076 139-225): as the sequence (O95076 139-225 N203Q) above, with Q65N counted along it

[9] = target: ALX3 (Homo sapiens, UniProt O95076 139-225, L168Q)
Sequence of ALX3 (Homo sapiens, UniProt O95076 139-225, L168Q) (O95076 139-225 L168Q): as the sequence (O95076 139-225 N203Q) above, with L30Q, Q65N counted along it

[10] = target: T2, NKX2-6 (Homo sapiens, UniProt A6NCS4 118-204, F151L)
T2 sequence: T1 sequence with F34L

[11] = target: ALX3 (Homo sapiens, UniProt O95076 139-225, L168V)
Sequence of ALX3 (Homo sapiens, UniProt O95076 139-225, L168V) (O95076 139-225 L168V): as the sequence (O95076 139-225 N203Q) above, with L30V, Q65N counted along it

[12] = target: ALX3 (Homo sapiens, UniProt O95076 139-225, N203S)
Sequence of ALX3 (Homo sapiens, UniProt O95076 139-225, N203S) (O95076 139-225 N203S): as the sequence (O95076 139-225 N203Q) above, with Q65S counted along it

[13] = target: HOXA2 (Homo sapiens, UniProt O43364 129-215, R185T)
Sequence of HOXA2 (Homo sapiens, UniProt O43364 129-215, R185T) (O43364 129-215 R185T): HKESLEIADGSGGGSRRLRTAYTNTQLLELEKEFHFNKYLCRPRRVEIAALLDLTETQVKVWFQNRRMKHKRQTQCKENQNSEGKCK

[14] = target: HOXA2 (Homo sapiens, UniProt O43364 129-215, Y150S)
Sequence of HOXA2 (Homo sapiens, UniProt O43364 129-215, Y150S) (O43364 129-215 Y150S): as the sequence (O43364 129-215 R185T) above, with Y22S, T57R counted along it

[15] = target: HOXA2 (Homo sapiens, UniProt O43364 129-215)
Sequence of HOXA2 (Homo sapiens, UniProt O43364 129-215) (O43364 129-215): as the sequence (O43364 129-215 R185T) above, with T57R counted along it

[16] = target: HOXD13 (Homo sapiens, UniProt P35453 263-343, T313R)
Sequence of HOXD13 (Homo sapiens, UniProt P35453 263-343, T313R) (P35453 263-343 T313R): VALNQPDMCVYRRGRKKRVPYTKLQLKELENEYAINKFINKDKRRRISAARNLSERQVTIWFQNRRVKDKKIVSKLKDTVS

[17] = target: HOXD13 (Homo sapiens, UniProt P35453 263-343)
Sequence of HOXD13 (Homo sapiens, UniProt P35453 263-343) (P35453 263-343): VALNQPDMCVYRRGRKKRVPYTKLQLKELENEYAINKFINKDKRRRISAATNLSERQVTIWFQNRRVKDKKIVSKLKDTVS

[18] = target: HOXD13 (Homo sapiens, UniProt P35453 263-343, T313A)
Sequence of HOXD13 (Homo sapiens, UniProt P35453 263-343, T313A) (P35453 263-343 T313A): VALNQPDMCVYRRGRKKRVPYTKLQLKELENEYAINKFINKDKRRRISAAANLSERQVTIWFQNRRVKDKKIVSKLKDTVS

[19] = target: PITX2 (Homo sapiens, UniProt Q99697 72-157)
[20] = target: MSX2 (Homo sapiens, UniProt P35548 130-214, R199I)
Sequence of MSX2 (Homo sapiens, UniProt P35548 130-214, R199I) (P35548 130-214 R199I): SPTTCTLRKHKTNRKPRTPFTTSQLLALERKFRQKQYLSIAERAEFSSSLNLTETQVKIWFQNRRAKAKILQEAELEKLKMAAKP

[21] = target: MSX2 (Homo sapiens, UniProt P35548 130-214)
Sequence of MSX2 (Homo sapiens, UniProt P35548 130-214) (P35548 130-214): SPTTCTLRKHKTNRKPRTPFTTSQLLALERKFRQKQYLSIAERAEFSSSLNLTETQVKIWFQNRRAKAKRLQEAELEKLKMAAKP

[22] = target: MSX2 (Homo sapiens, UniProt P35548 130-214, F161Y)
Sequence of MSX2 (Homo sapiens, UniProt P35548 130-214, F161Y) (P35548 130-214 F161Y): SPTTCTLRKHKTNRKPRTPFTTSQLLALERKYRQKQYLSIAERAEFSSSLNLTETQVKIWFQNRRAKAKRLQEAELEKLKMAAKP

[23] = target: HOXB6 (Homo sapiens, UniProt P17509 132-218, K202E)
Sequence of HOXB6 (Homo sapiens, UniProt P17509 132-218, K202E) (P17509 132-218 K202E): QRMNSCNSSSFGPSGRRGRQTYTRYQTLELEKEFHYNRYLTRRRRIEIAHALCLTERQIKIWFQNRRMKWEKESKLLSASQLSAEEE

[24] = target: HOXB6 (Homo sapiens, UniProt P17509 132-218)
Sequence of HOXB6 (Homo sapiens, UniProt P17509 132-218) (P17509 132-218): as the sequence (P17509 132-218 K202E) above, with E71K counted along it

[25] = target: VAX1 (Homo sapiens, UniProt Q5SQQ9 86-172)
Sequence of VAX1 (Homo sapiens, UniProt Q5SQQ9 86-172) (Q5SQQ9 86-172): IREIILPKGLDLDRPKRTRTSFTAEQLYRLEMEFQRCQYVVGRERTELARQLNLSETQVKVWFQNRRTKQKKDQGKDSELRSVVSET

[26] = target: VAX1 (Homo sapiens, UniProt Q5SQQ9 86-172, T142I)
Sequence of VAX1 (Homo sapiens, UniProt Q5SQQ9 86-172, T142I) (Q5SQQ9 86-172 T142I): as the sequence (Q5SQQ9 86-172) above, with T57I counted along it

[27] = target: VAX1 (Homo sapiens, UniProt Q5SQQ9 86-172, K157R)
Sequence of VAX1 (Homo sapiens, UniProt Q5SQQ9 86-172, K157R) (Q5SQQ9 86-172 K157R): as the sequence (Q5SQQ9 86-172) above, with K72R counted along it

Sequence of HOXA4 (Homo sapiens, UniProt Q00056 201-287, W262R) (Q00056 201-287 W262R): as the sequence (Q00056 201-287 W262F) above, with F62R counted along it
Sequence of HOXA4 (Homo sapiens, UniProt Q00056 201-287) (Q00056 201-287): as the sequence (Q00056 201-287 W262F) above, with F62W counted along it
Sequence of HOXA4 (Homo sapiens, UniProt Q00056 201-287, R217L) (Q00056 201-287 R217L): as the sequence (Q00056 201-287 W262F) above, with R17L, F62W counted along it
Sequence of HOXA2 (Homo sapiens, UniProt O43364 129-215, R185K) (O43364 129-215 R185K): as the sequence (O43364 129-215 R185T) above, with T57K counted along it

## CATTAATC
[1]
  binding signal: 10.5 upbm affinity estimate (log intensity, higher = more binding, comparable within an allelic series)
[2]
  binding signal: 11.9 upbm affinity estimate (log intensity, higher = more binding, comparable within an allelic series)
[3]
  binding signal: 13.2 upbm affinity estimate (log intensity, higher = more binding, comparable within an allelic series)
[4]
  binding signal: 13.6 upbm affinity estimate (log intensity, higher = more binding, comparable within an allelic series)
[5]
  binding signal: 11.3 upbm affinity estimate (log intensity, higher = more binding, comparable within an allelic series)

## ACCCCCCG
[1]
  binding signal: 9.65 upbm affinity estimate (log intensity, higher = more binding, comparable within an allelic series)
[2]
  binding signal: 9.8 upbm affinity estimate (log intensity, higher = more binding, comparable within an allelic series)
[6]
  binding signal: 7.72 upbm affinity estimate (log intensity, higher = more binding, comparable within an allelic series)
[7]
  binding signal: 9.16 upbm affinity estimate (log intensity, higher = more binding, comparable within an allelic series)
[4]
  binding signal: 9.93 upbm affinity estimate (log intensity, higher = more binding, comparable within an allelic series)
[8]
  binding signal: 7.75 upbm affinity estimate (log intensity, higher = more binding, comparable within an allelic series)
[9]
  binding signal: 7.65 upbm affinity estimate (log intensity, higher = more binding, comparable within an allelic series)
[10]
  binding signal: 9.07 upbm affinity estimate (log intensity, higher = more binding, comparable within an allelic series)
[11]
  binding signal: 7.57 upbm affinity estimate (log intensity, higher = more binding, comparable within an allelic series)
[5]
  binding signal: 9.7 upbm affinity estimate (log intensity, higher = more binding, comparable within an allelic series)
[12]
  binding signal: 7.73 upbm affinity estimate (log intensity, higher = more binding, comparable within an allelic series)

## CCCATGGC
[1]
  binding signal: 9.82 upbm affinity estimate (log intensity, higher = more binding, comparable within an allelic series)
[2]
  binding signal: 9.81 upbm affinity estimate (log intensity, higher = more binding, comparable within an allelic series)
[4]
  binding signal: 9.77 upbm affinity estimate (log intensity, higher = more binding, comparable within an allelic series)
[5]
  binding signal: 9.85 upbm affinity estimate (log intensity, higher = more binding, comparable within an allelic series)

## AGGGCTCC
[1]
  binding signal: 9.75 upbm affinity estimate (log intensity, higher = more binding, comparable within an allelic series)
[13]
  binding signal: 7.29 upbm affinity estimate (log intensity, higher = more binding, comparable within an allelic series)
[2]
  binding signal: 9.79 upbm affinity estimate (log intensity, higher = more binding, comparable within an allelic series)
[3]
  binding signal: 10.4 upbm affinity estimate (log intensity, higher = more binding, comparable within an allelic series)
[4]
  binding signal: 9.81 upbm affinity estimate (log intensity, higher = more binding, comparable within an allelic series)
[14]
  binding signal: 10.3 upbm affinity estimate (log intensity, higher = more binding, comparable within an allelic series)
[5]
  binding signal: 9.81 upbm affinity estimate (log intensity, higher = more binding, comparable within an allelic series)
[15]
  binding signal: 7.22 upbm affinity estimate (log intensity, higher = more binding, comparable within an allelic series)

## CCCCAAGG
[1]
  binding signal: 9.82 upbm affinity estimate (log intensity, higher = more binding, comparable within an allelic series)
[2]
  binding signal: 9.69 upbm affinity estimate (log intensity, higher = more binding, comparable within an allelic series)
[16]
  binding signal: 9.45 upbm affinity estimate (log intensity, higher = more binding, comparable within an allelic series)
[17]
  binding signal: 9.55 upbm affinity estimate (log intensity, higher = more binding, comparable within an allelic series)
[4]
  binding signal: 9.65 upbm affinity estimate (log intensity, higher = more binding, comparable within an allelic series)
[18]
  binding signal: 9.53 upbm affinity estimate (log intensity, higher = more binding, comparable within an allelic series)
[5]
  binding signal: 9.86 upbm affinity estimate (log intensity, higher = more binding, comparable within an allelic series)

## GCGGTCAC
[1]
  binding signal: 9.83 upbm affinity estimate (log intensity, higher = more binding, comparable within an allelic series)
[2]
  binding signal: 9.77 upbm affinity estimate (log intensity, higher = more binding, comparable within an allelic series)
[19]
  binding signal: 7.97 upbm affinity estimate (log intensity, higher = more binding, comparable within an allelic series)
[4]
  binding signal: 9.75 upbm affinity estimate (log intensity, higher = more binding, comparable within an allelic series)
[5]
  binding signal: 9.9 upbm affinity estimate (log intensity, higher = more binding, comparable within an allelic series)

## CCCGGTCG
[1]
  binding signal: 9.67 upbm affinity estimate (log intensity, higher = more binding, comparable within an allelic series)
[2]
  binding signal: 9.77 upbm affinity estimate (log intensity, higher = more binding, comparable within an allelic series)
[20]
  binding signal: 9.45 upbm affinity estimate (log intensity, higher = more binding, comparable within an allelic series)
[7]
  binding signal: 9.06 upbm affinity estimate (log intensity, higher = more binding, comparable within an allelic series)
[4]
  binding signal: 9.88 upbm affinity estimate (log intensity, higher = more binding, comparable within an allelic series)
[21]
  binding signal: 9.4 upbm affinity estimate (log intensity, higher = more binding, comparable within an allelic series)
[10]
  binding signal: 9.02 upbm affinity estimate (log intensity, higher = more binding, comparable within an allelic series)
[22]
  binding signal: 9.41 upbm affinity estimate (log intensity, higher = more binding, comparable within an allelic series)
[5]
  binding signal: 9.76 upbm affinity estimate (log intensity, higher = more binding, comparable within an allelic series)

## AGTCCCCG
[1]
  binding signal: 9.96 upbm affinity estimate (log intensity, higher = more binding, comparable within an allelic series)
[2]
  binding signal: 9.67 upbm affinity estimate (log intensity, higher = more binding, comparable within an allelic series)
[4]
  binding signal: 9.89 upbm affinity estimate (log intensity, higher = more binding, comparable within an allelic series)
[5]
  binding signal: 9.99 upbm affinity estimate (log intensity, higher = more binding, comparable within an allelic series)

## CCCCCTAG
[1]
  binding signal: 9.8 upbm affinity estimate (log intensity, higher = more binding, comparable within an allelic series)
[23]
  binding signal: 8.81 upbm affinity estimate (log intensity, higher = more binding, comparable within an allelic series)
[2]
  binding signal: 9.86 upbm affinity estimate (log intensity, higher = more binding, comparable within an allelic series)
[4]
  binding signal: 9.77 upbm affinity estimate (log intensity, higher = more binding, comparable within an allelic series)
[5]
  binding signal: 9.73 upbm affinity estimate (log intensity, higher = more binding, comparable within an allelic series)
[24]
  binding signal: 8.86 upbm affinity estimate (log intensity, higher = more binding, comparable within an allelic series)

## GCTGCTCC
[1]
  binding signal: 9.76 upbm affinity estimate (log intensity, higher = more binding, comparable within an allelic series)
[2]
  binding signal: 9.74 upbm affinity estimate (log intensity, higher = more binding, comparable within an allelic series)
[20]
  binding signal: 9.39 upbm affinity estimate (log intensity, higher = more binding, comparable within an allelic series)
[4]
  binding signal: 9.73 upbm affinity estimate (log intensity, higher = more binding, comparable within an allelic series)
[21]
  binding signal: 9.4 upbm affinity estimate (log intensity, higher = more binding, comparable within an allelic series)
[22]
  binding signal: 9.41 upbm affinity estimate (log intensity, higher = more binding, comparable within an allelic series)
[5]
  binding signal: 9.78 upbm affinity estimate (log intensity, higher = more binding, comparable within an allelic series)

## CCCGTGTC
[1]
  binding signal: 9.85 upbm affinity estimate (log intensity, higher = more binding, comparable within an allelic series)
[2]
  binding signal: 9.73 upbm affinity estimate (log intensity, higher = more binding, comparable within an allelic series)
[7]
  binding signal: 9.5 upbm affinity estimate (log intensity, higher = more binding, comparable within an allelic series)
[4]
  binding signal: 9.62 upbm affinity estimate (log intensity, higher = more binding, comparable within an allelic series)
[10]
  binding signal: 9.22 upbm affinity estimate (log intensity, higher = more binding, comparable within an allelic series)
[5]
  binding signal: 9.79 upbm affinity estimate (log intensity, higher = more binding, comparable within an allelic series)

## GACTCACC
[1]
  binding signal: 9.89 upbm affinity estimate (log intensity, higher = more binding, comparable within an allelic series)
[2]
  binding signal: 9.87 upbm affinity estimate (log intensity, higher = more binding, comparable within an allelic series)
[4]
  binding signal: 9.79 upbm affinity estimate (log intensity, higher = more binding, comparable within an allelic series)
[25]
  binding signal: 6.98 upbm affinity estimate (log intensity, higher = more binding, comparable within an allelic series)
[26]
  binding signal: 7.2 upbm affinity estimate (log intensity, higher = more binding, comparable within an allelic series)
[5]
  binding signal: 9.8 upbm affinity estimate (log intensity, higher = more binding, comparable within an allelic series)
[27]
  binding signal: 7.1 upbm affinity estimate (log intensity, higher = more binding, comparable within an allelic series)

## GGCGAGCC
[1]
  binding signal: 9.78 upbm affinity estimate (log intensity, higher = more binding, comparable within an allelic series)
[2]
  binding signal: 9.59 upbm affinity estimate (log intensity, higher = more binding, comparable within an allelic series)
[4]
  binding signal: 9.66 upbm affinity estimate (log intensity, higher = more binding, comparable within an allelic series)
[5]
  binding signal: 9.76 upbm affinity estimate (log intensity, higher = more binding, comparable within an allelic series)

## CGAGGGCG
[1]
  binding signal: 9.7 upbm affinity estimate (log intensity, higher = more binding, comparable within an allelic series)
[2]
  binding signal: 9.75 upbm affinity estimate (log intensity, higher = more binding, comparable within an allelic series)
[6]
  binding signal: 7.74 upbm affinity estimate (log intensity, higher = more binding, comparable within an allelic series)
[4]
  binding signal: 9.8 upbm affinity estimate (log intensity, higher = more binding, comparable within an allelic series)
[8]
  binding signal: 7.69 upbm affinity estimate (log intensity, higher = more binding, comparable within an allelic series)
[9]
  binding signal: 7.78 upbm affinity estimate (log intensity, higher = more binding, comparable within an allelic series)
[11]
  binding signal: 7.76 upbm affinity estimate (log intensity, higher = more binding, comparable within an allelic series)
[5]
  binding signal: 9.89 upbm affinity estimate (log intensity, higher = more binding, comparable within an allelic series)
[12]
  binding signal: 7.73 upbm affinity estimate (log intensity, higher = more binding, comparable within an allelic series)

## ACCTGCCG
[1]
  binding signal: 9.93 upbm affinity estimate (log intensity, higher = more binding, comparable within an allelic series)
[2]
  binding signal: 9.82 upbm affinity estimate (log intensity, higher = more binding, comparable within an allelic series)
[4]
  binding signal: 9.98 upbm affinity estimate (log intensity, higher = more binding, comparable within an allelic series)
[5]
  binding signal: 9.88 upbm affinity estimate (log intensity, higher = more binding, comparable within an allelic series)

## AACTAATA
[1]
  binding signal: 10.5 upbm affinity estimate (log intensity, higher = more binding, comparable within an allelic series)
[2]
  binding signal: 11.2 upbm affinity estimate (log intensity, higher = more binding, comparable within an allelic series)
[6]
  binding signal: 8.57 upbm affinity estimate (log intensity, higher = more binding, comparable within an allelic series)
[4]
  binding signal: 12.5 upbm affinity estimate (log intensity, higher = more binding, comparable within an allelic series)
[5]
  binding signal: 11 upbm affinity estimate (log intensity, higher = more binding, comparable within an allelic series)
[12]
  binding signal: 8.65 upbm affinity estimate (log intensity, higher = more binding, comparable within an allelic series)
